Test results reported in paper PMC5913336, “True equilibrium measurement of transcription factor-DNA binding affinities using automated polarization microscopy”.

Target: T1, Kni (Drosophila melanogaster, UniProt P10734 2-102)
T1 sequence: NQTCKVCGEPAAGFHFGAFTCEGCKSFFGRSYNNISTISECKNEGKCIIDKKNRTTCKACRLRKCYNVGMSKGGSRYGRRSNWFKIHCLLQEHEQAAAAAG
Assay: FP; 33 mM phosphate pH 7.0, 90 mM NaCl, 0.01% Tween 20, 0.1 mM DTT, 0.5% agarose; room temperature
Details: tags: N-GST (pGEX-6P-1, kept); dsDNA, one strand shown

Compared with CAAAACTAGAGCACG, CATAACTAGAGCACT is lower in binding signal: 2.74 Kd / Kd of best base at the position for the first, 1.93 Kd / Kd of best base at the position for the second.

Going from CAAAACAAGAGCACT to CAAAACGAGAGCACT, the binding signal falls from 7.6 Kd / Kd of best base at the position to 3.56 Kd / Kd of best base at the position.

First: CGAAACTAGAGCACT
Second: CAAAACTAGTGCACT
The binding signal of the first is lower: 1.31 Kd / Kd of best base at the position for the first, 4.66 Kd / Kd of best base at the position for the second.

Compared with CAAAACTAGAGTACT, CAGAACTAGAGCACT is lower in binding signal: 5.23 Kd / Kd of best base at the position for the first, 1.99 Kd / Kd of best base at the position for the second.

For CAAATCTAGAGCACT, the binding signal was 2.46 Kd / Kd of best base at the position.

With CAAAACTAGAGCACT the Kd was roughly 1.8 nM.

Target: T2, Cad (Drosophila melanogaster, UniProt P09085 273-344)
T2 sequence: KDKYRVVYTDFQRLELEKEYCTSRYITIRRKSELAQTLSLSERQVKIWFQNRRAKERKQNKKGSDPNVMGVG
Assay: FP; 20 mM Tris-acetate pH 7.0, 50 "nM" NaCl as printed (probably mM), 0.01% Tween 20, 0.1 mM DTT; conventional titration
Details: tags: N-GST (pGEX-6P-1, kept); dsDNA, one strand shown

Going from CACGTTTTATA to CACTTTTCATA, the binding signal rises from 5.5 Kd / Kd of best base at the position to 17.6 Kd / Kd of best base at the position.

CACTATTTATA and CACTTATTATA are the same in binding signal: 2.8 Kd / Kd of best base at the position for the first, 2.8 Kd / Kd of best base at the position for the second.

First: CACTTTTTGTA
Second: AACTTTTTATA
The binding signal of the first is higher: 29 Kd / Kd of best base at the position for the first, 2.9 Kd / Kd of best base at the position for the second.

First: CTCTTTTTATA
Second: GACTTTTTATA
The binding signal of the first is higher: 4.6 Kd / Kd of best base at the position for the first, 1.8 Kd / Kd of best base at the position for the second.

First: CAATTTTTATA
Second: CACTTTTTATC
The binding signal of the first is lower: 2 Kd / Kd of best base at the position for the first, 13.5 Kd / Kd of best base at the position for the second.

First: CATTTTTTATA
Second: CACTTTGTATA
The binding signal of the first is lower: 6.67 Kd / Kd of best base at the position for the first, 27.9 Kd / Kd of best base at the position for the second.

First: CACTTTCTATA
Second: CCCTTTTTATA
The binding signal of the first is higher: 37.9 Kd / Kd of best base at the position for the first, 1 Kd / Kd of best base at the position for the second.

Compared with CACTCTTTATA, CACTTTTTTTA is higher in binding signal: 7.2 Kd / Kd of best base at the position for the first, 181 Kd / Kd of best base at the position for the second.

First: CACCTTTTATA
Second: CGCTTTTTATA
The binding signal of the first is lower: 1.7 Kd / Kd of best base at the position for the first, 3.5 Kd / Kd of best base at the position for the second.

Going from CAGTTTTTATA to CACTTTTGATA, the binding signal rises from 1.11 Kd / Kd of best base at the position to 50.5 Kd / Kd of best base at the position.

Compared with CACTTTTTATT, CACTTTTTATG is lower in binding signal: 5.4 Kd / Kd of best base at the position for the first, 2.2 Kd / Kd of best base at the position for the second.

Compared with CACTTTTAATA, TACTTTTTATA is lower in binding signal: 4.1 Kd / Kd of best base at the position for the first, 1.3 Kd / Kd of best base at the position for the second.

Compared with CACATTTTATA, CACTTTTTAGA is higher in binding signal: 2.5 Kd / Kd of best base at the position for the first, 16 Kd / Kd of best base at the position for the second.

Going from CACTGTTTATA to CACTTTTTCTA, the binding signal rises from 3.1 Kd / Kd of best base at the position to 287 Kd / Kd of best base at the position.

CACTTTTTACA was tested, and the binding signal was 1.6 Kd / Kd of best base at the position.

Sequence CACTTTTTATA has a Kd of roughly 0.05 nM.
